Each structure is given as a SMILES string. Unmarked numbers belong to inactive results.

The subject of this experiment is Vero E6 infected with SARS-CoV-2. The experiment is described as follows: SARS-CoV-2 infection rate relative to infected DMSO; higher = more infection, active = 60 or less. Particulars: 24 h.
For the compound `O=C(O)CCCCC(CCSCc1ccccc1)SCc1ccccc1` (stereo not drawn) (10 µM), the SARS-CoV-2 infection rate is 104%. Consider `COc1cc2c(Nc3ccc(Cl)c(Cl)c3F)ncnc2cc1OC[C@@H]1C[C@@H]2CN(C)C[C@@H]2C1` (10 µM), for which the SARS-CoV-2 infection rate was 120%.

Regarding `Cc1cncc(CN2CCC(=C3c4ccc(Cl)cc4CCc4cccnc43)CC2)c1` [rupatadine] (10 µM), the SARS-CoV-2 infection rate was 108%. For the compound `NCCc1c[nH]c2ccc(C(N)=O)cc12` [5-carboxamidotryptamine] (10 µM), the SARS-CoV-2 infection rate is 103%. In the case of `CSc1ccc(C(=O)c2[nH]c(=O)[nH]c2C)cc1` [enoximone] (10 µM) it was 88.5%. Consider `NC(=O)c1cnc(N[C@@H]2CCCC[C@@H]2N)nc1Nc1cccc(-n2nccn2)c1` (10 µM), for which the SARS-CoV-2 infection rate is 17.5% (active).

For `CCC(=O)N1CCOc2c(cc(-c3ccc(OC)c(OC)c3)cc2OC[C@H]2CCCN(C)C2)C1` (0.833333 µM), the SARS-CoV-2 infection rate is 98.5%. Consider `Cc1cc(C)c(NC(=O)N(Cc2ccc3c(c2)Cc2ccccc2-3)C2CCCCCC2)c(C)c1` (10 µM), for which the SARS-CoV-2 infection rate was 106%. Turning to `CNCCCC1(c2ccccc2)OC(C)(C)c2ccccc21` (stereo not drawn) [talopram] (10 µM), the SARS-CoV-2 infection rate is 111%. In the case of `COc1ccc2cc1Oc1ccc(cc1)C[C@H]1c3c(cc4c(c3Oc3cc5c(cc3OC)CCN(C)[C@@H]5C2)OCO4)CCN1C` [cepharanthine] (10 µM) it was 77.5%; in that of `COc1cc(Br)c(Nc2nc(-c3c(C)nc4ncccn34)cs2)c(Br)c1` (10 µM), 114%; in that of `CCN(CCO)CCCC(C)Nc1ccnc2cc(Cl)ccc12` (stereo not drawn) [hydroxychloroquine] (10 µM), 88%.

Take `CC[N+](CC)(CCNC(=O)C(=O)NCC[N+](CC)(CC)Cc1ccccc1Cl)Cc1ccccc1Cl` [ambenonium] (10 µM): the SARS-CoV-2 infection rate was 106%. For the compound `Cc1ccsc1/C=C/C1=NCCCN1C` [morantel] (10 µM), the SARS-CoV-2 infection rate is 99.5%. The result for `C[C@H](N)Cn1ccc2cc(F)c(Cl)cc21` (10 µM) reads 90.5%; that for `C[C@]12CCC(=O)C[C@@H]1CC[C@@H]1[C@@H]2CC[C@]2(C)C=CC[C@@H]12` [androstenone] (10 µM), 112%; that for `CN(C)C(=O)Oc1ccc[n+](C)c1` [mestinon] (10 µM), 121%. In the case of `CC1(C)O[C@@H]2[C@@H](CO[C@@]3(COS(N)(=O)=O)OC(C)(C)O[C@@H]23)O1` [topiramate] (10 µM) it was 102%.

These data come from the supplement of paper PMC13380429.
